Measurements from ChEMBL document CHEMBL1157539, “Thousands of chemical starting points for antimalarial lead identification” (Nature, 2010).

Assays:
Format in all cases: functional
Plasmodium falciparum [1] = assay: GSK_TCMDC: Inhibition of Plasmodium falciparum 3D7 in whole red blood cells, using parasite LDH activity as an index of growth. Test compounds present at 2uM
Plasmodium falciparum [2] = assay: GSK_TCMDC: Inhibition of Plasmodium falciparum Dd2 in whole red blood cells, using parasite LDH activity as an index of growth. Test compounds present at 2uM
HepG2 = assay: GSK_TCMDC: Percent inhibition of human HepG2 cell line. Test compounds present at 10uM.

SMILES	Inhibition (Plasmodium falciparum [1])	Inhibition (Plasmodium falciparum [2])	Inhibition (HepG2)
O=C(Cc1ccc(-n2cnnn2)cc1)N(Cc1cncn1Cc1cccc(C(F)(F)F)c1)CC1CC1	86%	0%	0%
Cc1cccc2nc(-c3cccc(-c4ccc(NC(=O)CC5NC(=O)c6ccccc65)cc4)c3)[nH]c12 (configuration not stated)	100%	67%	30%
CN(CCCc1c[nH]c2ccccc12)CCC1CCC(NC(=O)/C=C/c2ccc(Cl)c(Cl)c2)CC1 (configuration not stated)	99%	63%	38%
COc1ccc(CNCc2ccc(-c3cccc(-c4nc5cc(F)ccc5[nH]4)c3)cc2)cc1.O=C(O)C(F)(F)F	100%	94%	33%
O=C(/C=C/c1ccc(Cl)c(Cl)c1)NCCCCCN1CCC(NC(=O)Nc2ccc(C(F)(F)F)cc2)CC1	94%	34%	58%
CCCN(CCC)CC(O)COc1ccccc1C(=O)Nc1ccccc1 (configuration not stated)	92%	95%	6%
Cc1cc(O)c(CN(C)Cc2ccc3c(c2)OCO3)cc1C(C)C	98%	74%	9%
CN1CCC(Oc2ccc(CN3CC[C@H](NC(=O)c4cccc(C#N)c4)C3)c3ccccc23)C1.O=C(O)C(F)(F)F (some centres not stated)	97%	30%	10%
Cc1c(CCNC(=O)CCCN2CC(C)CC(C)C2)c2ccccc2n1C.Cl (configuration not stated)	87%	100%	8%
O=C(NCCN1CCCC1)N1CCCN(c2ncnc3cc(-c4ccc(F)cc4)sc23)CC1.O=C(O)C(F)(F)F	81%	19%	5%
CN1CCN(c2ccnc3ccc(NC(=O)Nc4cccc5c(-c6ccncc6)cccc45)cc23)CC1	100%	100%	7%
COc1ccc(-c2nc3c(N)nc(N)nc3nc2C(C)C)cc1	96%	0%	71%
CC(C)CC1c2[nH]c3ccccc3c(=O)c2CN1C(=O)OC(C)(C)C (configuration not stated)	97%	96%	2%
O=C(/C=C/c1ccc(Cl)c(Cl)c1)NCCCCCN1CCCC(C(=O)Nc2cccc(Cl)c2)C1 (configuration not stated)	99%	2%	41%
Cc1cc(N(C)C)nc(Nc2ccc(NC(=O)C(C)Oc3ccccc3)cc2)n1 (configuration not stated)	98%	30%	2%
COc1ccc2nccc([C@@H](O)CN3CCC(NCc4cc5ccc(C#N)cc5[nH]4)CC3)c2c1.O=C(O)C(=O)O	100%	39%	31%
CN1CCN=C1c1ccc(NC(=O)Nc2ccc(C3=NCCN3C)cc2)cc1.Cl	85%	69%	7%
CC(Sc1nnc(-c2cccs2)[nH]1)C(=O)c1c[nH]c2ccccc12 (configuration not stated)	94%	58%	0%
COc1ccc(Nc2nc(NC3CCCC3)cc(-c3ccc(OC)cc3)n2)cc1	86%	15%	12%
CNC(=O)COc1cc(C)c(C2CCN(CCCCNC(=O)c3ccc(-c4ccc(C(F)(F)F)cc4)cc3)CC2)cc1C	100%	72%	38%
Cc1ccc(O)cc1Nc1ccnc2cc(-c3csc(CN(C)CCN(C)C)n3)ccc12	100%	80%	3%
CCc1c(C)nc(-n2nc(C)cc2NC(=O)c2cccc3ccccc23)[nH]c1=O	98%	89%	39%
OC1=C2C(=Nc3ccccc3SC2c2cccs2)c2ccccc21 (configuration not stated)	96%	93%	8%
CC(C)(C)c1ccc2oc(=O)n(C3CCN(C(=O)c4ccc([N+](=O)[O-])o4)CC3)c2c1	94%	87%	0%
Cc1cc(OCC2CCN(c3ncc(C(=O)Nc4ccccc4)cc3Cl)CC2)ccc1F	91%	87%	27%
Cc1nc(-c2ccccc2)nc(N2CCN(C(=O)c3ccco3)CC2)c1Cc1ccccc1F	95%	86%	7%
CC(CCCCC(=O)Nc1ccc(CC(C)NCCc2cccc(Cl)c2)cc1)NCCc1cccc(Cl)c1 (configuration not stated)	91%	0%	28%
CC(C)CCNC(=O)c1cnc2c(O)cccc2c1Nc1cccc(NC(=O)c2ccc(F)cc2)c1.O=C(O)C(F)(F)F	93%	43%	51%
COCCNCc1ncsc1-c1ccc2c(Nc3ccc(Oc4ccccc4)cc3)ccnc2c1	91%	93%	34%
